# Source: PMC11062922 (Nature Chemical Biology, 2023)
# Where two headings read alike, the source gives them in different places.
# Experiments:
# Design in all cases: species or system human, MV4-11 + K-562 + COLO205 + SK-N-BE2 + OVCAR-8
# CDC42 = conditions: read-out: apparent Kd, compound concentrations: 100 nM and 1000 nM (sheet 'Samples'), n = 1
# CDKL5 = conditions: read-out: apparent Kd, n = 1
# CLK1 = conditions: read-out: apparent Kd; compound concentrations: 100 nM and 1000 nM (sheet 'Samples'), CATDS: 4.7124029654616303E-2; n = 1
# CLK4 = conditions: read-out: apparent Kd; compound concentrations: 100 nM and 1000 nM (sheet 'Samples'), CATDS: 4.6212544182609797E-2; n = 1
# COX5A = conditions: read-out: apparent Kd; compound concentrations: 100 nM and 1000 nM (sheet 'Samples'), CATDS: 4.3023154041585097E-2; n = 1
# CSNK1D = conditions: read-out: apparent Kd; compound concentrations: 100 nM and 1000 nM (sheet 'Samples'), CATDS: 4.2260690384559901E-2; n = 1
# CSNK1E = conditions: read-out: apparent Kd; compound concentrations: 100 nM and 1000 nM (sheet 'Samples'), CATDS: 3.6484131745227702E-2; n = 1
# EIF2AK1 = conditions: read-out: apparent Kd; compound concentrations: 100 nM and 1000 nM (sheet 'Samples'), CATDS: 4.9510201878617897E-2; n = 1
# GAK = conditions: read-out: apparent Kd; compound concentrations: 100 nM and 1000 nM (sheet 'Samples'), CATDS: 0.41748311116987502; n = 1
# IGF1R = conditions: read-out: apparent Kd; compound concentrations: 100 nM and 1000 nM (sheet 'Samples'), CATDS: 4.75175381268634E-2; n = 1
# INSR = conditions: read-out: apparent Kd; compound concentrations: 100 nM and 1000 nM (sheet 'Samples'), CATDS: 6.6437205793840798E-2; n = 1
# MAPK10 = conditions: read-out: apparent Kd; compound concentrations: 100 nM and 1000 nM (sheet 'Samples'), CATDS: 0.17405984899870899; n = 1
# MAPK8 = conditions: read-out: apparent Kd; compound concentrations: 100 nM and 1000 nM (sheet 'Samples'), CATDS: 0.110364514010045; n = 1
# MAPK9 = conditions: read-out: apparent Kd; compound concentrations: 100 nM and 1000 nM (sheet 'Samples'), CATDS: 6.3911773548267894E-2; n = 1
# NQO2 = conditions: read-out: apparent Kd, n = 1
# PSMC4 = conditions: read-out: apparent Kd; compound concentrations: 100 nM and 1000 nM (sheet 'Samples'), CATDS: 4.1025682332982399E-2; n = 1
# PTK2B = conditions: read-out: apparent Kd; compound concentrations: 100 nM and 1000 nM (sheet 'Samples'), CATDS: 7.7838120070478606E-2; n = 1
# TNK1 = conditions: read-out: apparent Kd, n = 1
# TTK = conditions: read-out: apparent Kd; compound concentrations: 100 nM and 1000 nM (sheet 'Samples'), CATDS: 5.00246606430578E-2; n = 1
# CDK16 = conditions: read-out: apparent Kd; compound concentrations:100 nM and 1000 nM (sheet 'Samples'); n = 1
# CDK17 = conditions: read-out: apparent Kd; compound concentrations:100 nM and 1000 nM (sheet 'Samples'); n = 1
# CDK6 = conditions: read-out: apparent Kd; compound concentrations:100 nM and 1000 nM (sheet 'Samples'); n = 1
# CDK7 = conditions: read-out: apparent Kd; compound concentrations:100 nM and 1000 nM (sheet 'Samples'); n = 1
# CDK9 = conditions: read-out: apparent Kd; compound concentrations:100 nM and 1000 nM (sheet 'Samples'); n = 1
# EPHB2 = conditions: read-out: apparent Kd; compound concentrations:100 nM and 1000 nM (sheet 'Samples'); n = 1
# ERCC2 = conditions: read-out: apparent Kd; compound concentrations:100 nM and 1000 nM (sheet 'Samples'); n = 1
# FER = conditions: read-out: apparent Kd; compound concentrations:100 nM and 1000 nM (sheet 'Samples'); n = 1
# GSK3A = conditions: read-out: apparent Kd; compound concentrations:100 nM and 1000 nM (sheet 'Samples'); n = 1
# GSK3B = conditions: read-out: apparent Kd; compound concentrations:100 nM and 1000 nM (sheet 'Samples'); n = 1
# ICK = conditions: read-out: apparent Kd; compound concentrations:100 nM and 1000 nM (sheet 'Samples'); n = 1
# MAPK7 = conditions: read-out: apparent Kd; compound concentrations:100 nM and 1000 nM (sheet 'Samples'); n = 1
# PDGFRB = conditions: read-out: apparent Kd; compound concentrations:100 nM and 1000 nM (sheet 'Samples'); n = 1
# TNK2 = conditions: read-out: apparent Kd; compound concentrations:100 nM and 1000 nM (sheet 'Samples'); n = 1
# [1] = compound concentrations:100 nM and 1000 nM (sheet 'Samples')
structure (smiles),measurement,setting,value
COc1ccc(Nc2nccc(N3CCC(NC(=O)Nc4cccc(C(C)=O)c4)C3)n2)cc1 (stereo not shown) [GSK1379731A],potency estimated from few doses,CDC42; CATDS: 0.48931368679936299,1580 nM
same,potency estimated from few doses,"CDKL5; compound concentrations: 100 nM and 1000 nM (sheet 'Samples'), CATDS: 0.51116349982272002",1450 nM
CCCN1CCCC(c2ccc(Nc3nc(Nc4cc(F)ccc4C(N)=O)c4cc[nH]c4n3)c(OC)c2)C1 (stereo not shown) [GSK1173862A],potency estimated from few doses,CDC42; CATDS: 4.3032630224219597E-2,1230 nM
same,potency estimated from few doses,CLK1,927 nM
same,potency estimated from few doses,CLK4,982 nM
same,potency estimated from few doses,COX5A,1230 nM
same,potency estimated from few doses,CSNK1D,1310 nM
same,potency estimated from few doses,CSNK1E,2340 nM
same,potency estimated from few doses,EIF2AK1,805 nM
same,potency estimated from few doses,GAK,17.6 nM
same,potency estimated from few doses,IGF1R,905 nM
same,potency estimated from few doses,INSR,391 nM
same,potency estimated from few doses,MAPK10,65.2 nM
same,potency estimated from few doses,MAPK8,143 nM
same,potency estimated from few doses,MAPK9,427 nM
same,potency estimated from few doses,"NQO2; compound concentrations: 100 nM and 1000 nM (sheet 'Samples'), CATDS: 4.0166930587455497E-2",1570 nM
same,potency estimated from few doses,PSMC4,1450 nM
same,potency estimated from few doses,PTK2B,280 nM
same,potency estimated from few doses,"TNK1; compound concentrations: 100 nM and 1000 nM (sheet 'Samples'), CATDS: 8.1062749446302901E-2",257 nM
same,potency estimated from few doses,TTK,783 nM
CN1CCC(C(=O)Nc2n[nH]c3nc(-c4ccc(O)cc4)c(Br)cc23)CC1.O=C(O)/C=C\C(=O)O [SB-732881-H],potency estimated from few doses,CDK16,531 nM
same,potency estimated from few doses,CDK17,459 nM
same,potency estimated from few doses,CDK6,786 nM
same,potency estimated from few doses,CDK7,732 nM
same,potency estimated from few doses,CDK9,234 nM
same,potency estimated from few doses,CDKL5; [1],21 nM
same,potency estimated from few doses,EPHB2,1100 nM
same,potency estimated from few doses,ERCC2,985 nM
same,potency estimated from few doses,FER,1270 nM
same,potency estimated from few doses,GSK3A,2.51 nM
same,potency estimated from few doses,GSK3B,8.66 nM
same,potency estimated from few doses,ICK,1160 nM
same,potency estimated from few doses,MAPK7,1760 nM
same,potency estimated from few doses,NQO2; [1],1590 nM
same,potency estimated from few doses,PDGFRB,1730 nM
same,potency estimated from few doses,TNK1; [1],744 nM
same,potency estimated from few doses,TNK2,964 nM
